Source: ChEMBL document CHEMBL1961873, “Compounds: GSK PKIS; Assays: Nanosyn kinase panel” (2012)
“And” between values parts separate entries of the source, which are not always exact repeats. Equal entries are not always repeated.

Tests used:
[1] = biological target: RAC-alpha serine/threonine-protein kinase (Homo sapiens) (UniProt P31749); details: at 0.1 µM
[2] = biological target: RAC-alpha serine/threonine-protein kinase (Homo sapiens) (UniProt P31749); details: at 1 µM
[3] = biological target: RAC-beta serine/threonine-protein kinase (Homo sapiens) (UniProt P31751); details: at 0.1 µM
[4] = biological target: RAC-beta serine/threonine-protein kinase (Homo sapiens) (UniProt P31751); details: at 1 µM
[5] = biological target: RAC-gamma serine/threonine-protein kinase (Homo sapiens) (UniProt Q9Y243); details: at 0.1 µM
[6] = biological target: RAC-gamma serine/threonine-protein kinase (Homo sapiens) (UniProt Q9Y243); details: at 1 µM
[7] = biological target: G protein-coupled receptor kinase 6 (Homo sapiens) (UniProt P43250); details: at 0.1 µM
[8] = biological target: G protein-coupled receptor kinase 6 (Homo sapiens) (UniProt P43250); details: at 1 µM
[9] = biological target: T1, Rhodopsin kinase GRK7 (Homo sapiens) (UniProt Q8WTQ7); details: at 0.1 µM
T1 sequence (whole entry): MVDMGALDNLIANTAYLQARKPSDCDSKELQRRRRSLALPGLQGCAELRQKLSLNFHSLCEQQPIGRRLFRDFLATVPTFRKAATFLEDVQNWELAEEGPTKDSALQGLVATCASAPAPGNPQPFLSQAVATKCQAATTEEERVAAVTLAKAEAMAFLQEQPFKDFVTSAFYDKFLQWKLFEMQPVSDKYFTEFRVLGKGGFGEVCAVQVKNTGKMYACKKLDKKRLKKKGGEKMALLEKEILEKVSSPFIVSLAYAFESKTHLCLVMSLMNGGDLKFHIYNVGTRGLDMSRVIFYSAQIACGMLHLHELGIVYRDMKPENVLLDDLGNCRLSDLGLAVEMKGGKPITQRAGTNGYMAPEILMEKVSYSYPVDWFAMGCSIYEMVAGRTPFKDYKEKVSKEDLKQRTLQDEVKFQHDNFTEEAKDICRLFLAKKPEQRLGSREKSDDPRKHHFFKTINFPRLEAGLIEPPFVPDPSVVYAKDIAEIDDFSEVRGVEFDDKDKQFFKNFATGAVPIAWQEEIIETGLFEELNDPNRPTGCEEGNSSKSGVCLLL

[10] = biological target: T1, Rhodopsin kinase GRK7 (Homo sapiens); details: at 1 µM
[11] = biological target: Serine/threonine-protein kinase MRCK alpha (Homo sapiens) (UniProt Q5VT25); details: at 0.1 µM
[12] = biological target: Serine/threonine-protein kinase MRCK alpha (Homo sapiens) (UniProt Q5VT25); details: at 1 µM
[13] = biological target: Serine/threonine-protein kinase MRCK beta (Homo sapiens) (UniProt Q9Y5S2); details: at 0.1 µM
[14] = biological target: Serine/threonine-protein kinase MRCK beta (Homo sapiens) (UniProt Q9Y5S2); details: at 1 µM
[15] = biological target: Ribosomal protein S6 kinase alpha-5 (Homo sapiens) (UniProt O75582); details: at 0.1 µM
[16] = biological target: Ribosomal protein S6 kinase alpha-5 (Homo sapiens) (UniProt O75582); details: at 1 µM
[17] = biological target: Ribosomal protein S6 kinase alpha-4 (Homo sapiens) (UniProt O75676); details: at 0.1 µM
[18] = biological target: Ribosomal protein S6 kinase alpha-4 (Homo sapiens) (UniProt O75676); details: at 1 µM
[19] = biological target: Ribosomal protein S6 kinase beta-1 (Homo sapiens) (UniProt P23443); details: at 0.1 µM
[20] = biological target: Ribosomal protein S6 kinase beta-1 (Homo sapiens) (UniProt P23443); details: at 1 µM

Chain of Ribosomal protein S6 kinase alpha-5 (Homo sapiens) (O75582 whole entry, looked up): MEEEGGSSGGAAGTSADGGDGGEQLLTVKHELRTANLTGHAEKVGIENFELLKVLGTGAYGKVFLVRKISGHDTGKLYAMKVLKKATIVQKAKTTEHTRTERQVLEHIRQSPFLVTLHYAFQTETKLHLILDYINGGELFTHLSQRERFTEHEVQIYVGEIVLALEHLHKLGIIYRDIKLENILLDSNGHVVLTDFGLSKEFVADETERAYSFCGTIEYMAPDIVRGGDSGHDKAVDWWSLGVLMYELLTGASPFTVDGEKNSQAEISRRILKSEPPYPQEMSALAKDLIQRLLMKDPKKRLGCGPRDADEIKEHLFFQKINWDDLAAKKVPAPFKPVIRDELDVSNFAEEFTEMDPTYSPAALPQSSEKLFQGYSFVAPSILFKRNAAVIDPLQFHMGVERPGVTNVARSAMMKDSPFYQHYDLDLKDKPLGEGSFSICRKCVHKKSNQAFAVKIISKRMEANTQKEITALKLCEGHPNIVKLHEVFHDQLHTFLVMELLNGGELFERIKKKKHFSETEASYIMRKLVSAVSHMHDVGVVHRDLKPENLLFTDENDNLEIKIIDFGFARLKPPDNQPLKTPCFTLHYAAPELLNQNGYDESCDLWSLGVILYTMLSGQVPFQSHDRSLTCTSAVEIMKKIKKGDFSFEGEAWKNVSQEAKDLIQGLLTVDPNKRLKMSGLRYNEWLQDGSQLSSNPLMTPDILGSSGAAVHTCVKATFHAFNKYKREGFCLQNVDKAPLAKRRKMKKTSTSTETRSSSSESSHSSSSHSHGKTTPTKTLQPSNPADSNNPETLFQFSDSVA
Chain of RAC-gamma serine/threonine-protein kinase (Homo sapiens) (Q9Y243 whole entry): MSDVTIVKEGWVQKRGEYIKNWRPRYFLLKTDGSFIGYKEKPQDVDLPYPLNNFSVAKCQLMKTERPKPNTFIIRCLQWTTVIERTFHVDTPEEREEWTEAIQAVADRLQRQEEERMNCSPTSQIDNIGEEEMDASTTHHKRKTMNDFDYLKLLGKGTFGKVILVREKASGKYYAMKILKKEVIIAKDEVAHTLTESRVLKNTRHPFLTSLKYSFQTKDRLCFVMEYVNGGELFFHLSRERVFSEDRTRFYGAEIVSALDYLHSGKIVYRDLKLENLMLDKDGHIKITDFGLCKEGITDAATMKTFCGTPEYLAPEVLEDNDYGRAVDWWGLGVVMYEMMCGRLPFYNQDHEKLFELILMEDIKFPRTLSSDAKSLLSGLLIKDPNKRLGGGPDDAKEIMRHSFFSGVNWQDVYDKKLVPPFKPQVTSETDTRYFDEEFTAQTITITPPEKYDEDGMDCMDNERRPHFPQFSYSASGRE
Chain of RAC-beta serine/threonine-protein kinase (Homo sapiens) (P31751 whole entry): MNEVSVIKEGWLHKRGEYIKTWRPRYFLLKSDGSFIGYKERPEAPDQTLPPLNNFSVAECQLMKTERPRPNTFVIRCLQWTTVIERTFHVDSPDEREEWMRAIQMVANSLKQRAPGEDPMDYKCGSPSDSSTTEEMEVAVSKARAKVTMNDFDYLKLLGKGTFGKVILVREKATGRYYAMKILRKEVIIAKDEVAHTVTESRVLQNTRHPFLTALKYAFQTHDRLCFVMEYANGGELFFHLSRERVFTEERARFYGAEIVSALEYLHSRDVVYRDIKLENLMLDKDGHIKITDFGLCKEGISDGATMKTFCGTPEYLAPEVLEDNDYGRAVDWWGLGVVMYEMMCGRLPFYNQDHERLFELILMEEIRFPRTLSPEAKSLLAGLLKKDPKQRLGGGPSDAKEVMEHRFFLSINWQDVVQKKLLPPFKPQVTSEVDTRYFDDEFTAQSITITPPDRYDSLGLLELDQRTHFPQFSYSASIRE
Chain of Serine/threonine-protein kinase MRCK alpha (Homo sapiens) (Q5VT25 whole entry): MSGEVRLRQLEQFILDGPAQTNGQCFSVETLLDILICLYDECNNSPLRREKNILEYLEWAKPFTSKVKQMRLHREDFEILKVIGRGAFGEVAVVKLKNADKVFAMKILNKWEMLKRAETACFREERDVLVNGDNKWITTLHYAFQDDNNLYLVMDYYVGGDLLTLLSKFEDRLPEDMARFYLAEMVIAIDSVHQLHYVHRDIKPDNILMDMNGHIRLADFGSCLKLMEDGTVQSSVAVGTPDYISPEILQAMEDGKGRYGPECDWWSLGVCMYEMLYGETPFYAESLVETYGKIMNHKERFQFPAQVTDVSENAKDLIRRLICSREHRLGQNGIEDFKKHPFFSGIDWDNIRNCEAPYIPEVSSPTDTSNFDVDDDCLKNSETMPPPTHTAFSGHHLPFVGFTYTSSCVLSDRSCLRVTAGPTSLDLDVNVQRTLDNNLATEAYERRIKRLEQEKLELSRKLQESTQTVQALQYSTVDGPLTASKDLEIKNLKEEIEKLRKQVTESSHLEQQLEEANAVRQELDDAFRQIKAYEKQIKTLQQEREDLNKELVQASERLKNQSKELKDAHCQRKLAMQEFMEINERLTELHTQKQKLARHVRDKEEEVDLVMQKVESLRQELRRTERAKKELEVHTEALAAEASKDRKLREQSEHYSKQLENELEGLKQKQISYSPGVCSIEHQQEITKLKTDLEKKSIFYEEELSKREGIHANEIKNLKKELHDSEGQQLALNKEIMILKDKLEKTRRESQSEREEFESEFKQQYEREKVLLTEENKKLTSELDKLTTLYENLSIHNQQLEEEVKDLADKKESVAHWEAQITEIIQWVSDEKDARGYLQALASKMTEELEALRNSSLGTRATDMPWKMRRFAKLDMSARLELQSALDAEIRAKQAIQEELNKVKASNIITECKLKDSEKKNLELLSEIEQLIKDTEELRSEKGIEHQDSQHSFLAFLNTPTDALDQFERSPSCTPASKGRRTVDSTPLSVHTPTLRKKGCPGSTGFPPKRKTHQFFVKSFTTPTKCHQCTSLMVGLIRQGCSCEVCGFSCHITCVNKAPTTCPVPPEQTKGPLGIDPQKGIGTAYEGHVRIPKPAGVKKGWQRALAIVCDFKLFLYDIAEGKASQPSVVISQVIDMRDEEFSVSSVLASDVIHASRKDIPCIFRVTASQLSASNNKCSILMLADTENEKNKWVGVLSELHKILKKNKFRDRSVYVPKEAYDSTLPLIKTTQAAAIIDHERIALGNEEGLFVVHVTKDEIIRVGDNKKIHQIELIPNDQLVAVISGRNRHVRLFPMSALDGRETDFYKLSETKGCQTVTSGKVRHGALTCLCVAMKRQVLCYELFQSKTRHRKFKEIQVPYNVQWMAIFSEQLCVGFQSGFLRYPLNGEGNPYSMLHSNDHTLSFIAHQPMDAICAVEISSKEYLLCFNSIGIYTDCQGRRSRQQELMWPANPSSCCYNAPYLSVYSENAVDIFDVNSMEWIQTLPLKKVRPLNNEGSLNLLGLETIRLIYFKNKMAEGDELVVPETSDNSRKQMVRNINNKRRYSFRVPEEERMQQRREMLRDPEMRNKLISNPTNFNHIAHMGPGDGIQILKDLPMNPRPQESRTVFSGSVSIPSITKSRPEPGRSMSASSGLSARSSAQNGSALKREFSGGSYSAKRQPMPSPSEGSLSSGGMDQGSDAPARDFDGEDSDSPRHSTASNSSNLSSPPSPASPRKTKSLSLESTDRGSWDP
Chain of Ribosomal protein S6 kinase alpha-4 (Homo sapiens) (O75676 whole entry, looked up): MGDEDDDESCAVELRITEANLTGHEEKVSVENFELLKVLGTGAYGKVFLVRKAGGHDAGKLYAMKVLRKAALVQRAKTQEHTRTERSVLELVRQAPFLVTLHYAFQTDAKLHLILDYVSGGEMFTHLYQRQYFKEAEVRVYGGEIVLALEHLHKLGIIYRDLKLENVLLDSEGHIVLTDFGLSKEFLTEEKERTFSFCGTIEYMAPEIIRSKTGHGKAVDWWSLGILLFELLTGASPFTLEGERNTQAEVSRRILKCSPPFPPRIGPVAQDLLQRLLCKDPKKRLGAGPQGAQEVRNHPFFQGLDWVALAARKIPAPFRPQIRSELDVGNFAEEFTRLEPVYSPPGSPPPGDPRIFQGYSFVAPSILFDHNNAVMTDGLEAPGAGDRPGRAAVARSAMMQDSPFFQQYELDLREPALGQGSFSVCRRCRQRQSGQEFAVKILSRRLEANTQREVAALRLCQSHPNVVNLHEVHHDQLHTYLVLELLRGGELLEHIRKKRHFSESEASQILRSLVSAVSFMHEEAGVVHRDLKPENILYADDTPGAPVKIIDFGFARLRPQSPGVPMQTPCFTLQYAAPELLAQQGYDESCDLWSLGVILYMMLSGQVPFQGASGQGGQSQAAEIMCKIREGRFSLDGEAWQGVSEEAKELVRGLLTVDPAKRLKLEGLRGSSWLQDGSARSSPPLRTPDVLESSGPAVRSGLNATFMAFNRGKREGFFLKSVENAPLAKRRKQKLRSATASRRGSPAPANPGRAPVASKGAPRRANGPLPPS
Chain of Ribosomal protein S6 kinase beta-1 (Homo sapiens) (P23443 whole entry, looked up): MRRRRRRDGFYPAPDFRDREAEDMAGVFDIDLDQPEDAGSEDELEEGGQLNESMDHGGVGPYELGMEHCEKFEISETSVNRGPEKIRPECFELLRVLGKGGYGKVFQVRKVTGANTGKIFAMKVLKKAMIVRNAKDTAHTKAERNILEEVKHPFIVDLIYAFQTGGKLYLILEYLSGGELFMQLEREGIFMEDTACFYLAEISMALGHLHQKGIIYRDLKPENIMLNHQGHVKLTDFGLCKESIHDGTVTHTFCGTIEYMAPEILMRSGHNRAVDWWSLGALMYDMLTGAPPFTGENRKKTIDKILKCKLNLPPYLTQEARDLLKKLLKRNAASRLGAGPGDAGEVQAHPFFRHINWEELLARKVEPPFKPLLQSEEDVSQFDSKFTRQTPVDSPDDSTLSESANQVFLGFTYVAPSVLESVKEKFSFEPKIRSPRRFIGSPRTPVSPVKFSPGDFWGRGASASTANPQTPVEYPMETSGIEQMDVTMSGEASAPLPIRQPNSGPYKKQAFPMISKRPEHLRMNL

| SMILES | inhibition [1] | inhibition [2] | inhibition [3] | inhibition [4] | inhibition [5] | inhibition [6] | inhibition [7] | inhibition [8] | inhibition [9] | inhibition [10] | inhibition [11] | inhibition [12] | inhibition [13] | inhibition [14] | inhibition [15] | inhibition [16] | inhibition [17] | inhibition [18] | inhibition [19] | inhibition [20] |
| --- | --- | --- | --- | --- | --- | --- | --- | --- | --- | --- | --- | --- | --- | --- | --- | --- | --- | --- | --- | --- |
| Nc1ncnc2occ(-c3ccc(NC(=O)Nc4cc(C(F)(F)F)ccc4F)cc3)c12 | 0.73% and -2.6% | 0.58% and -1.87% | 1.35% and -1.97% | 0.45% and -2.44% | 1.41% and -1.65% | 1.58% and 0.37% | 0.64% and -1.58% | -4.06% and -1.29% | 0.46% and 3.18% | -5.44% and -7.01% | 0.43% | -0.27% and 0.62% | 0.53% and -0.08% | 0.77% and -0.99% | 5.58% and -0.86% | 23.9% and 10.9% | 3.23% and -1.15% | 19.7% and 6.99% | 28.2% and 17.1% | 77.4% and 70.2% |
| COc1ccc(Nc2ncc(-c3ccccc3)o2)cc1OC | -0.43% | 0% | -0.16% | 0.11% | -0.29% | 1.24% | -1.81% | -1.23% | -1.93% | 1.56% | 0.45% | 2.02% | 0.74% | 1.74% | 0.37% | 1.73% | 1.03% | 4.59% | 1.51% | 2.28% |
| CC(C)c1ccc(-c2cc(-c3c[nH]nc3-c3ccccn3)ccn2)cc1 | 0.13% | 0.07% | -0.03% | 0.06% | 1.01% | 0.29% | -1.41% | -0.19% | 2.99% | 1.48% | -0.14% | -0.28% | -0.59% | 2.06% | 1.59% | 1.63% | 1.53% | 2.87% | 0.17% | -0.41% |
| O=C(O[C@H]1CN[C@H](C#Cc2cc3ncnc(Nc4ccc5c(cnn5Cc5ccccc5)c4)c3s2)C1)N1CCOCC1 | -0.59% | -0.52% | -0.56% | -0.1% | -1.03% | 0.11% | -0.66% | 2.38% | 2.39% | 0.44% | 0.53% | -6.83% | -0.65% | -2.08% | -1.78% | -2.26% | 0.14% | -0.97% | -0.07% | -1.65% |
| Cc1cc(O)cc(C)c1/C=C/c1cncc(C(N)=O)c1 | 0.41% | 1.41% | 1.8% | 1.63% | 1.06% | 1.18% | 2.81% | 0.48% | 0.88% | -1.37% | 0.25% | 0.43% | 1.39% | 1.02% | 1.68% | 2.9% | 1.67% | 2.18% | 1.07% | 0.31% |
| CS(=O)(=O)CCNCc1ccc(-c2ccc3ncnc(Nc4ccc(OCc5ccccc5)cc4)c3c2)o1 | 0.6% | 0.62% | 0.5% | 1.64% | 0.25% | 2% | 3.01% | 3.33% | 4.51% | 4.87% | -0.82% | -2.61% | 0.05% | 1.22% | 1.86% | 0.66% | 3.06% | 2.56% | 1.52% | 2.62% |
| CC1(C)CC(n2cnc(-c3ccc(F)cc3)c2-c2ccnc(N)n2)CC(C)(C)N1 | -0.24% | 0.14% | -0.58% | 0.6% | 0.06% | -0.35% | 0.95% | 2.33% | -0.49% | -1.38% | 0.39% | -0.52% | 0.89% | 1.72% | -2.87% | -2.36% | 2.08% | 3.62% | 1.01% | 0.28% |
| Cc1c2ccc(N(C)c3ccnc(Nc4cccc(S(N)(=O)=O)c4)n3)cc2nn1C | -2.15% | -4.81% | -2.16% | -3.49% | -0.07% | -4.61% | -0.96% | 1.02% | 3.31% | 8.97% | -0.27% | 0.18% | 0.8% | 0.18% | 2.9% | 1.29% | 2.14% | 5.76% | 2.59% | 2.64% |
| CNC(=O)c1cncc(/C=C/c2ccccc2C)c1 | 0.63% | 1.08% | 2.41% | 2.34% | 1.3% | 1.52% | 3.92% | 8.41% | 3.15% | 0.44% | -0.01% | 2.94% | -0.34% | 0.83% | 3.42% | 6.01% | 2.58% | 4.27% | -0.48% | 1.97% |
| c1cnn2ncc(-c3ccnc(NCCCN4CCOCC4)n3)c2c1 | 0.48% | 0.29% | 1.29% | 1.85% | 1.38% | 1.68% | 4.92% | 3.86% | 20.1% | 15.5% | -0.89% | -2.56% | 0.55% | 3.84% | 6.61% | 6.41% | 5.88% | 7.41% | 2.05% | 2.73% |
| COC(=O)Nc1nc2ccc(Oc3ccc(NC(=O)Nc4cc(C(F)(F)F)ccc4F)cc3)cc2s1 | -0.37% | -0.66% | -0.14% | -0.64% | 1.34% | -0.4% | -1.28% | -1.53% | -0.68% | 6.1% | -0.38% | -1.54% | 0.73% | 1.68% | 0.52% | 0.93% | 1.67% | 2.86% | 6.33% | 23.2% |
| N#Cc1cccc(Nc2ncc(-c3ccccc3)o2)c1 | 0% | -0.69% | 0.15% | 0.75% | 0.9% | -0.1% | 5.37% | 8.61% | 2.76% | 11.2% | 0.38% | 2.09% | -1.64% | -0.28% | 1.22% | 2.21% | 1% | 2.71% | -0.53% | 1.42% |
| CCCNc1cccc(-n2ncc3c(N/N=C/c4ccncc4)ncnc32)c1 | 0.34% | -0.51% | 0.22% | -0.08% | -0.05% | -1.08% | 3.49% | 3.97% | 2.68% | 4.45% | 1.31% | 5.18% | -0.11% | 0.92% | -4.25% | -2.6% | 1.74% | 2.6% | 1.2% | 8.74% |
| N#Cc1ccc2c(-c3ccnc(NC4CC4)n3)c(-c3ccc(F)cc3)nn2c1 | 0.77% | -0.12% | 0.14% | 0.78% | 0.56% | 2.99% | 1.67% | 2.24% | 4.35% | 1.98% | 0.79% | 0.87% | 0.13% | 0.52% | 0.77% | -0.33% | 0.92% | -0.56% | 0.06% | -0.85% |
| CCS(=O)(=O)c1ccc(OC)c(Nc2ncc(-c3cccc(C(C)=O)c3)o2)c1 | 0.68% | 0.26% | 0.96% | 2.41% | 1.01% | 1.05% | 3.78% | 10.8% | 4.52% | 4.18% | -0.63% | 3.28% | -1.42% | -0.03% | 2.8% | 4.68% | 0.6% | 2.7% | 1.32% | 2.57% |
| Fc1cccc(COc2ccc(Nc3ncncc3C#Cc3ccccc3)cc2Cl)c1 | 0.45% | 1.07% | 1.28% | 1.61% | 0.72% | 1.12% | 7.01% | 9.97% | 5.2% | 9.23% | -0.09% | 2.32% | -0.25% | 0.29% | 3.88% | 4.33% | 2.46% | 4.37% | 1.71% | 2.17% |
| NC(=O)c1ccc2c(-c3ccnc(NCCCO)n3)c(-c3ccc(F)cc3)nn2c1 | 0.79% | -0.47% | 1.62% | 1.08% | 1.04% | 2.17% | 0.86% | 2.38% | 1.93% | 4.08% | 0.04% | 2.55% | 0.29% | 2.28% | 11.4% | 8.01% | 1.44% | 2.05% | 1.72% | 1.46% |
| CN1CCN(Cc2ccc(-c3cc4ncnc(Nc5ccc(OCc6cccc(F)c6)c(Cl)c5)c4s3)o2)CC1 | 2.3% and 0.84% | 0.33% and 0.82% | 1.77% and 3.25% | 4.18% and 1.52% | 0.53% and 1.8% | 4.32% and 3.89% | -0.68% and 8.35% | -0.78% and 9.33% | 9.19% and 5.43% | 0.67% and 9.84% | -1.39% and -0.36% | -3.23% and 2% | -0.68% and -0.01% | -1.28% and -0.15% | 7.37% and 3.64% | 6.3% and 5.71% | 1.66% and 2.85% | 1.25% and 4.7% | 0.39% and 0.55% | 1.79% and 5.31% |
| CNC(=O)c1ncccc1Nc1nc(Nc2cc3c(cc2OC)CCCN3C(=O)CN(C)C)nc2[nH]ccc12 | 1.11% | 1.38% | 2.81% | 2.14% | 2.74% | 1.71% | 14.5% | 56.7% | 16.9% | 50.4% | -0.11% | 2.88% | 1.2% | 2.41% | 3.81% | 3.98% | 2.93% | 5.8% | 2.79% | 3.62% |
